# Reference: PubChem BioAssay (Tox21)
# Unmarked numbers belong to inactive results. Records with an inconclusive call do not appear. A call without a number means that no potency is given here. Active and inactive are the calls of the source. Unless noted, the call rests on the fitted dose curve; in most records, active means well fitted curve in the direction sought with a large enough effect in the repeat runs; inconclusive means weak or mixed curves; inactive means no such curve, though single readings can be large; an effect the other way counts as inactive or inconclusive.
# What was measured:
# [1] = qHTS assay for small molecule agonists of the p53 signaling pathway (AID 651631; calls by dose curve; further: nearly all actives have a fitted effect of over 15% in size); conditions: HCT-116 p53RE-bla reporter, beta-lactamase FRET ratio, 16 h; series mostly up to 73.3 µM
# Outline: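 Beta-lactamase reporter activity under p53 response elements was quantified in HCT-116 cells by FRET fluorescence, following 16 h incubation with test compounds at 37 °C and 2 h substrate development at room temperature.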
# [2] = qHTS assay for small molecules that induce genotoxicity in human embryonic kidney cells expressing luciferase-tagged ATAD5 (AID 651632); conditions: HEK293T ATAD5-luciferase induction, 16 h; series mostly up to 83.3 µM; further: nearly all actives have a fitted effect of over 15% in size
# Outline: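 HEK293T cells carrying luciferase-tagged ATAD5 were given compound or DMSO vehicle and incubated 16 hr at 37C, 5% CO2. Luciferase activity was read after 30 min at room temperature with Amplite; a rise signals genotoxic stress.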
# [3] = qHTS assay for small molecule agonists of the p53 signaling pathway - cell viability (AID 651633; calls by dose curve; further: nearly all actives have a fitted effect of over 30% in size); conditions: p53RE-bla HCT-116 viability, ATP luminescence, 16 h; series mostly up to 83.3 µM
# Outline: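 p53RE-bla cells, seeded at 4,000 per well and rested 5 h at 37 C/5% CO2, received compounds in DMSO for 16 h at 37 C. CellTiter-Glo was then added, and luminescence was read after 30 min at room temperature to gauge cytotoxicity.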
# [4] = qHTS assay for small molecules that induce genotoxicity in human embryonic kidney cells expressing luciferase-tagged ATAD5 - cell viability (AID 651634; calls by dose curve; further: nearly all actives have a fitted effect of over 25% in size); conditions: HEK293T ATAD5-luc cells viability, CellTiter-Fluor, 15.5 h; series mostly up to 83.3 µM
# Outline: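 HEK293T cells carrying luciferase-tagged ATAD5, 2,000 cells/well, exposed to compound for 15.5 hr at 37C. Viability read as live-cell protease activity by CellTiter-Fluor fluorescence after 30 min at 37C.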
# [5] = qHTS assay for small molecule disruptors of the mitochondrial membrane potential - cell viability (AID 720634; calls by dose curve;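 further: human HepG2 liver cancer cells; nearly all actives have a fitted effect of over 20% in size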); conditions: HepG2 viability, ATP luminescence (CellTiter-Glo), 1 h; series mostly up to 83.2 µM
# Outline: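 HepG2 cells, 2,000 per well, attached overnight, then treated 1 hr at 37 C, 5% CO2. Viability read as ATP by CellTiter-Glo luminescence after 30 min at room temperature. Read in the same wells as the m-MPI membrane-potential dye assay.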
# [6] = qHTS assay to test for compound auto fluorescence at 590 nm (red) in HepG2 cells (AID 720674); conditions: HepG2 autofluorescence, red 540/590 nm, 1 h; series mostly up to 91.3 µM
# Outline: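 Rose Bengal sodium served as the red fluorophore standard. HepG2 monolayers (overnight attachment, MEM with 10% FBS) were exposed to test compounds for 1 hr at 37 C and read at Ex 540/Em 590 nm.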
# [7] = qHTS assay to test for compound auto fluorescence at 535 nm (green) in HepG2 cells (AID 720675); conditions: green autofluorescence 485/535 nm, 1 h; series mostly up to 91.3 µM
# [8] = qHTS assay to test for compound auto fluorescence at 460 nm (blue) in HEK293 cells (AID 720678); conditions: blue autofluorescence 405/460 nm; series mostly up to 91.3 µM
# Outline: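 Intrinsic compound fluorescence is recorded in live HEK293 cultures after overnight incubation at 37C, 5% CO2, using excitation 405 nm and emission 460 nm. Values are referenced to triamterene.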
# [9] = qHTS assay to test for compound auto fluorescence at 590 nm (red) in HEK293 cells (AID 720679); conditions: red autofluorescence 540/590 nm; series mostly up to 91.3 µM
# Outline: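 Red autofluorescence, HEK293 cells: 2,000 cells/well; attach 4-5 hr 37C; add 23 nL cpd or DMSO; incubate o/n 37C 5% CO2; read Ex540/Em590; Rose Bengal sodium reference.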
# [10] = qHTS assay for small molecule disruptors of the mitochondrial membrane potential (AID 720635); conditions: HepG2 mitochondrial membrane potential, Mito-MPS dye ratio; series mostly up to 83.2 µM; further: potency means the concentration at half of the fitted maximal effect
# Outline: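 HepG2 cells (2,000/well) attached overnight at 37C, then took compound for 1 hr at 37C, 5% CO2. Mito-MPS dye was added for 30 min; fluorescence was read at 490/535 nm (monomers) and 540/590 nm (aggregates).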
smiles,measurement,setting,value
CN(C)CCCNCCC#N,outcome,[1],inactive
same,outcome,[2],inactive
same,outcome,[3],inactive
same,Potency,[4],inactive
same,outcome,[5],inactive
same,outcome,[6],inactive
same,outcome,[7],inactive
same,outcome,[8],inactive
same,outcome,[9],inactive
Nc1cc(S(=O)(=O)O)ccc1S(=O)(=O)O,outcome,[1],inactive
same,outcome,[2],inactive
same,outcome,[3],inactive
same,Potency,[4],inactive
same,outcome,[5],inactive
same,outcome,[6],inactive
same,outcome,[7],inactive
same,outcome,[8],inactive
same,outcome,[9],inactive
OC(CCN1CCCCC1)(c1ccccc1)c1ccccc1,outcome,[1],inactive
same,outcome,[2],inactive
same,outcome,[3],inactive
same,Potency,[4],inactive
same,outcome,[5],inactive
same,outcome,[6],inactive
same,outcome,[7],inactive
same,outcome,[8],inactive
same,outcome,[9],inactive
CCCCCCCC/C=C\CCCCCCCC(=O)OC[C@@H](O)[C@H]1OC[C@H](O)[C@H]1O,outcome,[1],inactive
same,outcome,[2],inactive
same,outcome,[3],inactive
same,Potency,[4],inactive
same,outcome,[5],inactive
same,Potency,[10],inactive
same,outcome,[7],inactive
same,outcome,[8],inactive
same,outcome,[9],inactive
CCCC(C)CC (stereo not given),outcome,[1],inactive
same,outcome,[2],inactive
same,outcome,[3],inactive
same,Potency,[4],inactive
same,outcome,[5],inactive
same,Potency,[10],inactive
same,outcome,[6],inactive
same,outcome,[9],inactive
C=CC(C)(O)CC/C=C(\C)CC (stereo not given),outcome,[1],inactive
same,outcome,[2],inactive
same,outcome,[3],inactive
same,Potency,[4],inactive
same,outcome,[5],inactive
same,outcome,[6],inactive
same,outcome,[7],inactive
same,outcome,[8],inactive
same,outcome,[9],inactive
C[C@H](CCC(=O)NCC(=O)O)[C@H]1CC[C@H]2[C@@H]3[C@H](O)C[C@@H]4C[C@H](O)CC[C@]4(C)[C@H]3C[C@H](O)[C@]12C,outcome,[1],inactive
same,outcome,[2],inactive
same,outcome,[3],inactive
same,Potency,[4],inactive
same,outcome,[5],inactive
same,Potency,[10],inactive
same,outcome,[7],inactive
same,outcome,[8],inactive
same,outcome,[9],inactive
O=C(O)CCNC(=O)c1ccccc1,outcome,[1],inactive
same,outcome,[2],inactive
same,outcome,[3],inactive
same,Potency,[4],inactive
same,outcome,[5],inactive
same,Potency,[10],inactive
same,outcome,[6],inactive
same,outcome,[8],inactive
same,outcome,[9],inactive
C=CCCCCCCCCCCC,activation,[1],-4.17% [at 8.3 µM]
same,activation,[2],1.83% [at 8.08 µM]
same,"activity change, negative = cytotoxicity",[3],6.07% [at 8.08 µM]
same,"activity, negative = cytotoxicity",[4],-5.67% [at 8.08 µM]
same,"activity change, negative = cytotoxicity",[5],9.56% [at 8.08 µM]
same,"ratio activity, negative = MMP loss",[10],-12.5% [at 8.08 µM]
same,"fluorescence, % of fluorescein control",[7],0.103% [at 3.72 µM]
same,"fluorescence, % of triamterene",[8],-0.171% [at 3.72 µM]
same,"fluorescence, % of fluorescent control",[9],-0.0532% [at 3.72 µM]
CC(=O)OC(C)(C)Cc1ccccc1,outcome,[1],inactive
same,outcome,[2],inactive
same,outcome,[3],inactive
same,Potency,[4],inactive
same,outcome,[5],inactive
same,Potency,[10],inactive
same,outcome,[8],inactive
same,outcome,[9],inactive
C1CCN2C[C@@H]3C[C@@H](CN4CCCC[C@@H]34)[C@H]2C1,outcome,[1],inactive
same,outcome,[2],inactive
same,outcome,[3],inactive
same,Potency,[4],inactive
same,outcome,[5],inactive
same,Potency,[10],inactive
same,"fluorescence, relative to Rose Bengal",[6],0.0708% [at 18.6 µM]
same,"fluorescence, % of fluorescein control",[7],-0.0003% [at 18.6 µM]
same,"fluorescence, % of fluorescent control",[9],-0.036% [at 18.6 µM]
CCC(=O)c1ccc(O)cc1,outcome,[1],inactive
same,outcome,[2],inactive
same,outcome,[3],inactive
same,Potency,[4],inactive
same,outcome,[5],inactive
same,outcome,[6],inactive
same,outcome,[7],inactive
same,outcome,[8],inactive
same,outcome,[9],inactive
O=C(c1ccc2c(c1)C(=O)OC2=O)c1ccc2c(c1)C(=O)OC2=O,outcome,[1],inactive
same,outcome,[2],inactive
same,outcome,[3],inactive
same,Potency,[4],inactive
same,outcome,[5],inactive
same,Potency,[10],inactive
same,outcome,[6],inactive
same,outcome,[8],inactive
same,outcome,[9],inactive
Cc1ccccc1C(=O)N1CC/C(=N\OS(=O)(=O)O)c2ccc(Cl)cc21,outcome,[1],inactive
same,outcome,[2],inactive
same,outcome,[3],inactive
same,Potency,[4],inactive
same,outcome,[5],inactive
same,Potency,[10],inactive
same,outcome,[6],inactive
same,outcome,[8],inactive
same,outcome,[9],inactive
NC(=O)C1(N2CCCCC2)CCN(CCCC(=O)c2ccc(F)cc2)CC1,outcome,[1],inactive
same,outcome,[2],inactive
same,outcome,[3],inactive
same,Potency,[4],inactive
same,outcome,[5],inactive
same,Potency,[10],inactive
same,outcome,[6],inactive
same,outcome,[7],inactive
same,outcome,[9],inactive
Cc1cccc(C(=O)O)c1[N+](=O)[O-],outcome,[1],inactive
same,outcome,[2],inactive
same,outcome,[3],inactive
same,Potency,[4],inactive
same,outcome,[5],inactive
same,outcome,[6],inactive
same,outcome,[7],inactive
same,outcome,[8],inactive
same,outcome,[9],inactive
CCOC(=O)CC#N,outcome,[1],inactive
same,outcome,[2],inactive
same,outcome,[3],inactive
same,Potency,[4],inactive
same,outcome,[5],inactive
same,Potency,[10],inactive
same,outcome,[6],inactive
same,outcome,[7],inactive
same,outcome,[9],inactive
O=C(O)Cc1cccc(-c2cc(CCCCCCc3ccc(O[C@H]4O[C@H](CO)[C@@H](O)[C@H](O)[C@@H]4O)c(-c4cccc(CC(=O)O)c4)c3)ccc2O[C@H]2O[C@H](CO)[C@@H](O)[C@H](O)[C@@H]2O)c1,outcome,[1],inactive
same,outcome,[2],inactive
same,outcome,[3],inactive
same,Potency,[4],inactive
same,outcome,[5],inactive
same,outcome,[6],inactive
same,outcome,[7],inactive
same,outcome,[8],inactive
same,outcome,[9],inactive
CO[Si](CCCS)(OC)OC,outcome,[1],inactive
same,outcome,[2],inactive
same,outcome,[3],inactive
same,Potency,[4],inactive
same,outcome,[5],inactive
same,Potency,[10],inactive
same,outcome,[7],inactive
same,outcome,[8],inactive
same,outcome,[9],inactive
CCNC(=O)NCCCOc1cccc(CN2CCCCC2)c1,outcome,[1],inactive
same,outcome,[2],inactive
same,outcome,[3],inactive
same,Potency,[4],inactive
same,outcome,[5],inactive
same,outcome,[6],inactive
same,outcome,[7],inactive
same,outcome,[8],inactive
same,outcome,[9],inactive
OC[C@@H](O)[C@H](O)[C@@H](O)[C@@H](O)CO,outcome,[1],inactive
same,outcome,[2],inactive
same,outcome,[3],inactive
same,Potency,[4],inactive
same,outcome,[5],inactive
same,outcome,[6],inactive
same,outcome,[7],inactive
same,outcome,[8],inactive
same,outcome,[9],inactive
Cc1cc(O)c2c(c1)C(=O)c1cccc(O)c1C2=O,outcome,[1],inactive
same,outcome,[2],inactive
same,outcome,[3],inactive
same,Potency,[4],inactive
same,outcome,[5],inactive
same,Potency,[10],11.9 µM (active)
same,outcome,[6],inactive
same,outcome,[7],inactive
same,outcome,[9],inactive
CCN1CN(CC)CN(CC)C1,outcome,[1],inactive
same,outcome,[2],inactive
same,outcome,[3],inactive
same,Potency,[4],inactive
same,outcome,[5],inactive
same,Potency,[10],inactive
same,outcome,[7],inactive
same,outcome,[8],inactive
same,outcome,[9],inactive
C=COCCOCCOC=C,outcome,[1],inactive
same,outcome,[2],inactive
same,outcome,[3],inactive
same,Potency,[4],inactive
same,Potency,[10],inactive
same,outcome,[6],inactive
same,outcome,[7],inactive
same,outcome,[9],inactive
NS(=O)(=O)c1ccccc1OC(F)(F)F,outcome,[1],inactive
same,outcome,[2],inactive
same,outcome,[3],inactive
same,Potency,[4],inactive
same,outcome,[5],inactive
same,outcome,[6],inactive
same,outcome,[7],inactive
same,outcome,[9],inactive
Oc1ccccc1Cc1ccccc1O,outcome,[1],inactive
same,outcome,[2],inactive
same,outcome,[3],inactive
same,Potency,[4],inactive
same,Potency,[10],7.7 µM (active)
same,outcome,[6],inactive
same,outcome,[7],inactive
same,outcome,[8],inactive
same,outcome,[9],inactive
